High-throughput results as filed in PubChem.
Many of the other results were omitted from the sample, so hits are more common in it than they were.
Pf Dd2 inh – qHTS Primary assay for Inhibitors of Plasmodium falciparum Dd2 growth in vitro; P. falciparum Dd2 growth, SYBR Green, 72 h; Potency, µM (series often up to 28.9 µM), usual class: inhibitors; 120,000 tested, 4.3% active; active means well fitted inhibition curve with a large enough effect; further: nearly all actives have a fitted effect of over 65% in size
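Infected erythrocytes (Dd2, 0.3% parasitemia, 2.5% hematocrit final) are added to compound in RPMI-1640/Albumax II medium, grown 72 h at 37C in low oxygen, then lysed with saponin/Triton-X containing SYBR Green and read by fluorescence.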
Hits are given with their value; - = inactive; [ ] = dose if it differs, or a comment.

SMILES | Pf Dd2 inh
CNC(=O)Nc1ccc(C2(C(=O)N3CCN(c4cccc(Cl)c4)CC3)CCC2)cc1 | -
COc1ccc(-c2cc(C[C@H]3CNCC[C@H]3CC(=O)N3CCN(C)CC3)no2)cc1 | -
CCN1CCN(C(=O)Cn2c(-c3cccs3)cc3ccccc32)CC1 | -
O=C1c2[nH]nc(-c3ccccc3O)c2C(c2cccc(Cl)c2)N1Cc1cccnc1 (stereo not drawn) | -
COCCN1C(=O)c2ccccc2C(C(=O)Nc2nc3ccccc3[nH]2)C12CCCCC2 (stereo not drawn) | 1.8µM
O=c1c2c(CO)c(-c3ccc(F)cc3)nn2ccn1Cc1cccc(C(F)(F)F)c1 | -
Cc1ccc(CN2C(=O)NC3(CCCN(C(=O)c4cccc(C)c4)C3)C2=O)cc1 (stereo not drawn) | -
CCOC(=O)c1c(C)n(-c2ccc(OC)cc2)c2ccc(OC(=O)COc3ccccc3)cc12 | 11µM
CC(=O)Nc1cccc(-c2ccnc(-c3nnc(C)n3C(C)C)c2)c1 | -
Cc1ccsc1CN1CCC2(CC1)CC(CC(=O)NCc1ccncc1)CCO2 (stereo not drawn) | -
Cn1cc(CN2CCCC23CCN(c2ccnc4c(C(F)(F)F)cccc24)CC3)cn1 | -
CCC(C(=O)N1CCc2onc(-c3ccc(F)c(F)c3)c2C1)n1cccn1 (stereo not drawn) | -
COc1ccc(-c2nc3ccccc3o2)cc1NC(=O)COc1cc(C)cc(C)c1 | -
CC(=O)N1CCCC1c1nc2ccccc2n1Cc1ccc(F)cc1 (stereo not drawn) | -
COc1ccc(Cl)cc1C(=O)N1CCCN(c2cc(-c3ccc(Br)cc3)[nH]n2)CC1 | -
CC(C)c1ccc(NC(=O)Cn2c(=O)n(CCc3ccccc3)c(=O)c3ccccc32)cc1 | -
Cc1ccc(-n2ncc(C(=O)NCc3ccccn3)c2C2CCN(C(=O)OC(C)(C)C)CC2)cc1C | -
N#Cc1ccc(CN2CCC3(Cc4ccccc4CNC3=O)C2)cc1 (stereo not drawn) | -
O=C(NC1CCCN(c2cc(-c3ccc(F)cc3)[nH]n2)C1)c1ccc2c(c1)OCO2 (stereo not drawn) | -
CCc1nc2ccc(C(=O)N3CCN(c4ccc(Cl)cc4)CC3)cc2nc1CC | -
Cc1cccc(OCC(=O)N2CCC(c3n[nH]c(=O)n3Cc3ccc(F)cc3)CC2)c1 | 11µM
COc1ccc(C(=O)N2CCC3(CC2)NC(=O)N(c2ccccc2)N3)cc1 | -
COc1ccccc1-c1noc(CCC(=O)N2CC[C@@](C)(O)[C@@H](O)C2)n1 | -
CC(C)(C)CN1CCOC[C@H]1c1ncc(-c2ccc(Cl)cc2)[nH]1 | -
COc1cccc(-c2ccc(NC(=O)C3CCCN(Cc4cc(C(C)C)n[nH]4)C3)cc2)c1 (stereo not drawn) | 11µM
SMILES | Pf Dd2 inh
COc1ccc(CCN2Cc3cc(NC(=O)Cc4ccccc4)ccc3OC(C)C2=O)cc1 (stereo not drawn) | -
Cc1ccc(Cl)cc1Nc1nn2c(=O)c3ccc(C(=O)NC4CCC(C)CC4)cc3nc2s1 (stereo not drawn) | -
CCN1C(=O)Cc2ccccc2C1C(=O)N(C)Cc1ccco1 (stereo not drawn) | -
CCOc1ccc(C2=C(C(C)=O)Sc3nnc(C)n3N2C(C)=O)cc1 | 1.1µM
O=C(c1cccc(O)c1)N1CC=C(c2cnc3cnc(-c4ccccc4)cn23)CC1 | 2µM
CCOc1ccc(C(=O)Nc2ccc3c(c2)CCCN3S(=O)(=O)c2ccc(C)cc2)cc1 | -
CC1CCN(S(=O)(=O)c2ccc3c(c2)oc(=O)n3CC(=O)NCc2ccc(F)cc2)CC1 | 5.6µM
COc1ccc(N2CCN(CC(O)COc3ccc(C)cc3C)CC2)cc1 (stereo not drawn) | -
COc1ccc(Cl)cc1NC(=O)Cn1c(-c2ccccc2)nc(C)c(CCO)c1=O | -
CN(C)c1ccc(CNC(=O)C2CCN(Cc3cc4ccccc4n3Cc3ccccc3)CC2)cc1 | 11µM
O=C(c1n[nH]c(=O)c2ccccc12)N1CCC(Cc2noc(C3CCOCC3)n2)C1 (stereo not drawn) | -
CCC1CCCCN1CCNC(=O)CCc1cc2ccccc2[nH]c1=O (stereo not drawn) | -
c1cncc(CN2CCC(OC3CCN(Cc4ccncc4)CC3)CC2)c1 | -
CCOc1ccccc1NC(=O)Cn1c(=O)n(Cc2ccco2)c(=O)c2cccnc21 | 11.2µM
COCC(=O)Nc1nc2c(s1)C[C@@H]1[C@](C)(CO)[C@H](O)CC[C@@]1(C)[C@@H]2CC(=O)NC(C)C | -
CC(C)Cc1nn2c(=O)cc(COC(=O)c3ccc(NC(=O)c4cccs4)cc3)nc2s1 | -
Cc1ccc(CN(C(=O)c2ccco2)c2ccc(CC(=O)N3CCCC3)cc2)cc1 | -
Cc1ccc(C)c(Nc2nnc(-c3ccc(C)c(S(=O)(=O)N4CCN(C)CC4)c3)c3ccccc23)c1 | -
